Consider 22 compounds from PubChem BioAssay (EPA / NIEHS).

Structures are written as SMILES. Inconclusive results are not listed. Activity calls are given as the source filed them. The calls were made as follows: active = hit-call score of the fitted dose curve at least 0.9, where 1 is the maximum; inconclusive = response in the unintended direction; inactive = score below 0.9.

Chain of Androgen Receptor/SRC-1 Co-activator, AR (gene 367) (P10275 whole entry, looked up, the tested form may be a part): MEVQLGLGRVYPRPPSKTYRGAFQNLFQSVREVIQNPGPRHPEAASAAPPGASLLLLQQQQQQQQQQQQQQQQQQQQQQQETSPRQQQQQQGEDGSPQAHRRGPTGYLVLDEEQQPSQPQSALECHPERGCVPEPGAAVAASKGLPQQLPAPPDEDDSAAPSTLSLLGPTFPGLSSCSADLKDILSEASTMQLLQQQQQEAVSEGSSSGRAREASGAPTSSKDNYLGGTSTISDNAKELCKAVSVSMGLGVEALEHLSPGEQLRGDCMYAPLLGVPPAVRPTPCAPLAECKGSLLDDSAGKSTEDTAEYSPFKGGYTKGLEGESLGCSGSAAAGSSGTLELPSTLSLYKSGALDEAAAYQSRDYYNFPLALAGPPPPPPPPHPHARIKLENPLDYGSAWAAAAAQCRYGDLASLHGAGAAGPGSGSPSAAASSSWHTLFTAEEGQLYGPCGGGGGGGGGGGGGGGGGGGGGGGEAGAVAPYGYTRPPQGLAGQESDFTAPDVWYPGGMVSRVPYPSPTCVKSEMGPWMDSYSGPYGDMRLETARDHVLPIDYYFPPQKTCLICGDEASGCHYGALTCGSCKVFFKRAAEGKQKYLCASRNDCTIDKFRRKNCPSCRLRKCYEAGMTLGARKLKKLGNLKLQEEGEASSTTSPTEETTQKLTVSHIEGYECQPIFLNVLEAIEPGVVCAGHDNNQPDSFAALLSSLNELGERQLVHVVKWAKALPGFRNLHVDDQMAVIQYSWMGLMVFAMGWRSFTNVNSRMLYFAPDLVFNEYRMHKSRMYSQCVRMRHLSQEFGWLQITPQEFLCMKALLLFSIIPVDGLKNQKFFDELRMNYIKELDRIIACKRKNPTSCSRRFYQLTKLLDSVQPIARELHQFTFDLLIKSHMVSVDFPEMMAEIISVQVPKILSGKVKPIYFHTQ
Chain of human Peroxisome Proliferator-activated Receptor alpha (PPARa), PPARA (gene 5465) (Q07869 whole entry, looked up): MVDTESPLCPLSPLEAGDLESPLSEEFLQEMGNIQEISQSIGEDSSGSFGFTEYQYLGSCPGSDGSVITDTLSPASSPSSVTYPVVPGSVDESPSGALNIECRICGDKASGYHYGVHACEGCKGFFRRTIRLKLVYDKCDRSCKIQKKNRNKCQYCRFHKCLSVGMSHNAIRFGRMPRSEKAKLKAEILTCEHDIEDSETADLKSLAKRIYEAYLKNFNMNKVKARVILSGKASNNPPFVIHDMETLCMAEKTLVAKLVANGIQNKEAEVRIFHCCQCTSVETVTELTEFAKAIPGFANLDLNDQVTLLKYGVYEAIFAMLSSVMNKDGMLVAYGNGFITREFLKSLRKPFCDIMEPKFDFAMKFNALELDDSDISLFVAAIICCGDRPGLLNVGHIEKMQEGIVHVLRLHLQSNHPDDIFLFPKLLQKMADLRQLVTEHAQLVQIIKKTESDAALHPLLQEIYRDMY
Chain of Estrogen receptor beta (Homo sapiens) (Q92731 whole entry, looked up, the tested form may be a part): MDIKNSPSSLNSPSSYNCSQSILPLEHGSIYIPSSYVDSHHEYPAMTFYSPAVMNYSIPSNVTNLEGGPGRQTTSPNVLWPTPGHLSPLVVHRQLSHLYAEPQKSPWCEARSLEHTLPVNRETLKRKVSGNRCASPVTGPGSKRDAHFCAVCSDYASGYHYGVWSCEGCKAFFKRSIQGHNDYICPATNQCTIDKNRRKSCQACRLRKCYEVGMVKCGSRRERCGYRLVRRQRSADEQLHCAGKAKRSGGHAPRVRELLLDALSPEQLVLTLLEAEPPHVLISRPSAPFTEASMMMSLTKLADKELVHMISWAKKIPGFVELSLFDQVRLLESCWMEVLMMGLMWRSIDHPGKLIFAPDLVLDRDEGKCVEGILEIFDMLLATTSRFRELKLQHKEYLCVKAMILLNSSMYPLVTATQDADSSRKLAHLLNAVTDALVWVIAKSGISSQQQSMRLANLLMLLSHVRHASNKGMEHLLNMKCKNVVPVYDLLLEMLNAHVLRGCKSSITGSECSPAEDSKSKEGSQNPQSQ

One assay deals with T1, Estrogen receptor (Homo sapiens) + Estrogen receptor beta (Homo sapiens) (UniProt P03372+Q92731). Briefly: OT_ER_ERaERb_0480: Odyssey Thera (OT) 8-hour HEK293T Protein-Complementation Assay for Estrogen Receptor-alpha/-beta Heterodimer (AID 2283352). Put shortly: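 HEK293T cells expressing ER-alpha/ER-beta LBD fusions to complementary reporter fragments were dosed with compound for 8 hours. Heterodimer formation was read as increased nuclear (agonist) or nuclear plus cytoplasmic (antagonist) mean fluorescence intensity versus DMSO vehicle.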
T1 sequence (P03372 whole entry, looked up, the tested form may be a part): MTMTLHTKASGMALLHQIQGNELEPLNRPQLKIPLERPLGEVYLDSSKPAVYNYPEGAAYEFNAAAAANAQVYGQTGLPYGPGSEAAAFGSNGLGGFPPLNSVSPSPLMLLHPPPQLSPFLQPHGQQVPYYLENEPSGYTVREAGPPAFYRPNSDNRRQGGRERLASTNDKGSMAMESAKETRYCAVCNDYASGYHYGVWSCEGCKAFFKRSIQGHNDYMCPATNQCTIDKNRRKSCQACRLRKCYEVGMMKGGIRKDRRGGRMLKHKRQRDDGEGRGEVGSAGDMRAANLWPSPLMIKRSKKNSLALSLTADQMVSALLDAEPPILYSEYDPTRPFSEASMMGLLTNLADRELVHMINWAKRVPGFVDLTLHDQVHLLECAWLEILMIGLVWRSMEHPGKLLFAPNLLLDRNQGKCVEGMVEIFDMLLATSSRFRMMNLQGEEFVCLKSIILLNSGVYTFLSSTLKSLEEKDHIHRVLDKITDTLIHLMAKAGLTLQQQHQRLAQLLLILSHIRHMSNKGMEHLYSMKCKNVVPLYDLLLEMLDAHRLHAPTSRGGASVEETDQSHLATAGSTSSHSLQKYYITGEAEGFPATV
T1 sequence (Q92731 whole entry, looked up, the tested form may be a part): as the sequence (Q92731 whole entry, looked up, the tested form may be a part) above
Consider `C[N+](C)(C)CC1CO1` (centres undefined), for which the result was inactive.

In the case of `Nc1ccc(N=Nc2ccccc2)cc1`, the half-maximal activity concentration (AC50) was 29 µM (active).

`CC(C)COC(=O)c1ccccc1C(=O)OCC(C)C`: the half-maximal activity concentration (AC50) was 17.2 µM (active).

`ClC1=C(Cl)C2(Cl)C3C(Cl)C=CC3C1(Cl)C2(Cl)Cl` (centres undefined): the result was inactive.

Turning to `Cc1ccc([N+](=O)[O-])cc1`, the result was inactive.

Take `CNC(=O)Oc1cccc2c1OC(C)(C)C2`: the outcome was inactive.

With `OCCOCCO`, the outcome was inactive.

For `OCCCBr`, the outcome was inactive.

Regarding `[O-][Cl+]O`, the outcome was inactive.

In the case of `CCCCCCCCCCCCCN1CC(C)OC(C)C1` (centres undefined), the result was inactive.

`CCCCCOC(=O)c1ccccc1C(=O)OCCCCC`: the AC50 was 22.1 µM (active).

As to `CCCCCCCCn1sccc1=O`, the outcome was inactive.

Another assay concerns the target Androgen Receptor/SRC-1 Co-activator, AR (gene 367) (UniProt P10275). Kind of assay: OT_AR_ARSRC1_0960: Odyssey Thera (OT) 16-hour HEK293T Protein-Complementation Assay for Androgen Receptor/SRC-1 Co-activator (AID 2283353).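 Also: actives raise the signal above DMSO so potency reflects increased AR and SRC-1 complex.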 The method, boiled down: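 Readout: 488 nm nuclear-to-cytoplasmic fluorescence ratio from imaging of at least 400 cells per image, 16 h post-dose. Reporter is Venus YFP complementation between AR and SRC-1 fusions, stably expressed in HEK293T; activity scored upward relative to DMSO.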
Consider `CO[C@@H]1[C@H](OC(=O)NC(=O)CCl)CC[C@]2(CO2)[C@H]1[C@@]1(C)O[C@@H]1CC=C(C)C`, for which the AC50 was 10.7 µM (active).

As for `CCCCC(CC)COC(=O)c1ccc(C(=O)OCC(CC)CCCC)c(C(=O)OCC(CC)CCCC)c1` (centres undefined), the compound was called inactive.

For the compound `Nc1ccc(Cl)cc1N`, the compound was called inactive.

Turning to `O=C(Nc1ccccc1)c1ccccc1I`, the compound was classed as inactive.

On to `CNC(=O)Oc1cccc2c1OC(C)(C)C2`, for which the outcome was inactive.

For the compound `CCNS(=O)(=O)C(F)(F)C(F)(F)C(F)(F)C(F)(F)C(F)(F)C(F)(F)C(F)(F)C(F)(F)F`, the outcome was inactive.

`O=[N+]([O-])C(Br)(CO)CO`: the half-maximal activity concentration (AC50) was 71 µM (active).

For a further assay, the target named is T1, Estrogen receptor (Homo sapiens) + Estrogen receptor beta (Homo sapiens). Kind of assay: OT_ER_ERaERb_1440: Odyssey Thera (OT) 24-hour HEK293T Protein-Complementation Assay for Estrogen Receptor-alpha/-beta Homodimer (AID 2283356).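 Also: heteromer of ER alpha and ER beta binding domains; hits raise reporter fluorescence and both agonists and antagonists give an increase.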 Put shortly: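 HEK293T cells stably expressing a PCA pair of ERα LBD (aa 310-547) and ERβ LBD (aa 263-489) were dosed for 24 h. Fluorescence intensity increase versus DMSO vehicle was fitted as gain-of-signal.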
Consider `C[N+](C)(C)CC1CO1` (centres undefined), for which the result was inactive.

Consider `CO[C@@H]1[C@H](OC(=O)NC(=O)CCl)CC[C@]2(CO2)[C@H]1[C@@]1(C)O[C@@H]1CC=C(C)C`, for which the outcome was inactive.

With `Nc1ccc(N=Nc2ccccc2)cc1`, the half-maximal activity concentration (AC50) is 39.4 µM (active).

Regarding `CC(C)COC(=O)c1ccccc1C(=O)OCC(C)C`, the concentration at half-maximal activity (AC50) was 31.1 µM (active).

With `[Cl-].[Cl-].[Hg+2]`, the result was inactive.

For `ClC1=C(Cl)C2(Cl)C3C(Cl)C=CC3C1(Cl)C2(Cl)Cl` (centres undefined), the result was inactive.

With `O=C(Nc1ccccc1)c1ccccc1I`, the outcome was inactive.

For `Cc1ccc([N+](=O)[O-])cc1`, the result was inactive.

As to `CNC(=O)Oc1cccc2c1OC(C)(C)C2`, the outcome was inactive.

With `OCCOCCO`, the result was inactive.

Consider `N#CC(Br)Br`, for which the result was inactive.

As for `OCCCBr`, the result was inactive.

Turning to `O=[N+]([O-])C(Br)(CO)CO`, the outcome was inactive.

In the case of `[O-][Cl+]O`, the outcome was inactive.

Consider `CCCCCCCCCCCCCN1CC(C)OC(C)C1` (centres undefined), for which the outcome was inactive.

As to `CCCCCOC(=O)c1ccccc1C(=O)OCCCCC`, the AC50 was 42 µM (active).

As to `CCCCCCCCn1sccc1=O`, the result was inactive.

A further assay addresses Estrogen receptor beta (Homo sapiens) (UniProt Q92731). Kind of assay: OT_ER_ERbERb_0480: Odyssey Thera (OT) 8-hour HEK293T Protein-Complementation Assay for Estrogen Receptor-beta/-beta Homodimer (AID 2283357).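 Also: active means signal gain over DMSO baseline.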 The method, boiled down:
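Fluorescence gain from complemented reporter fragments on ER-beta LBD homodimer in HEK293T was quantified against DMSO controls after 8 h treatment, fixation in 4% formaldehyde and Draq5 staining.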
For the compound `C[N+](C)(C)CC1CO1` (centres undefined), the compound was classed as inactive.

For `CO[C@@H]1[C@H](OC(=O)NC(=O)CCl)CC[C@]2(CO2)[C@H]1[C@@]1(C)O[C@@H]1CC=C(C)C`, the result was inactive.

`N#CC(Br)Br`: the compound was classed as inactive.

Another assay has as its target human Peroxisome Proliferator-activated Receptor alpha (PPARa), PPARA (gene 5465) (UniProt Q07869). Briefly: NVS_NR_hPPARa: NovaScreen (NVS) Nuclear Receptor Binding Assay for human Peroxisome Proliferator-activated Receptor alpha (PPARa) (AID 2283359).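 Also: activity means loss of TR-FRET signal versus DMSO baseline.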 The method, boiled down:
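One-hour incubation, cell-free extracted protein, TR-FRET binding readout; signal loss vs DMSO scored. Screen: 25 uM duplicates, confirmatory dose series for actives.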
Consider `CC(C)COC(=O)c1ccccc1C(=O)OCC(C)C`, for which the compound was called inactive.

Take `Clc1ccc(C(c2ccc(Cl)cc2)C(Cl)Cl)cc1`: the compound was called inactive.

For `CCNS(=O)(=O)C(F)(F)C(F)(F)C(F)(F)C(F)(F)C(F)(F)C(F)(F)C(F)(F)C(F)(F)F`, the result was inactive.

As for `O=[N+]([O-])C(Br)(CO)CO`, the result was inactive.

Turning to `CCC[CH2][Sn]([Cl])([CH2]CCC)[CH2]CCC`, the AC50 was 0.0235 µM (active).

What is called AC50 is the concentration at which the activity in the assay is half-maximal.
